This note sets out measurements from ChEMBL document CHEMBL4513149, “CO-ADD screening of MMV (CH) - MMV compounds” (2021).

Each structure is given as a SMILES string. Results with a measured potency or affinity are listed apart.

One test relates to Staphylococcus aureus. The conditions noted are these: Concentration 20 uM; ASSAY_TEST Inhibition of Bacterial Growth; detection method Absorption (OD600); MEDIA CAMHB; plate type 384well; NBS; CORNING #3640; time 18 hr.
Take `CC1CC1C(=O)NC1CCN(CC2(c3ccccc3)CCCCC2)CC1` (configuration not stated): the Inhibition is given as 14.54%.
Regarding `CCOc1ccc(OCC(=O)Nc2cc(C)cc(C)c2)cc1`, the Inhibition worked out at 14.06%.
With `CCC(NC(=O)c1ccccc1NC(=O)c1ccc(C)cc1)C(=O)OC` (configuration not stated), the Inhibition is on record as 17.84%.
On the same count and under the same terms, then `CC(=O)N1CCc2cc3nc(C)cc(C)c3cc21`, with 14.4%; and `CCn1cnc2c(Nc3cc(F)cc(F)c3)nc(C#N)nc21`, with 36.21%; and `CCc1cc(=O)n(C)c(SC(C)C(=O)Nc2ccc(F)cc2)n1` (configuration not stated), with 4.54%.
For the compound `CC(C)(C)n1nc(-c2ccccc2)c2c(N)ncnc21`, the Inhibition is on record as 6.95%.
In the case of `CC(=O)Nc1ccc(NC(=O)c2cc(-c3cc(Cl)ccc3O)n[nH]2)cc1`, the Inhibition is on record as 5.62%.
For the compound `Cc1cc(C)n2nc(C(=O)Nc3cc(C(F)(F)F)ccc3N3CCOCC3)nc2n1`, the Inhibition came to 13.59%.
Turning to `CS(=O)(=O)c1ccccc1C(=O)N(Cc1ccccc1)c1ccccc1`, the Inhibition worked out at 14.37%.
Take `Cc1nnc(NC(=O)c2cn(-c3ccccc3)nc2-c2ccccc2C)o1`: the Inhibition is given as 8.57%.
On the same count and under the same terms, then `Cl.Cl.Cl.NS(=O)(=O)c1cncc(-c2ccc3nccc(-c4cn[nH]c4)c3n2)c1`, with 9.83%.
Turning to `O=C(NC1CC1)c1ccc(N2CCC(Cc3ccccc3)CC2)nc1`, the Inhibition stood at 20.17%.
The same measure, in the same setting: for `O=C(Nc1c(O)cccc1-c1nc2c(C(=O)O)cccc2o1)c1cc(-c2ccccc2)on1` the value was 0.11%; for `Cc1cc(NCC(C)C)c2[nH]nc(-c3ccccc3)c2n1`, 14.44%; for `CCCS(=O)(=O)N1CCC(CO)(Cc2ccccc2C(F)(F)F)CC1`, 8.25%.
In the case of `COc1cccc(OCC(=O)c2ccc(Br)cc2)c1`, the Inhibition is -13.25%.
With `CC(C)(C)n1nc(Cc2cccc3ccccc23)c2c(N)ncnc21`, the Inhibition was 2.05%.
Take `CCCNC(=O)N1CCC2(CC1)CC(=O)c1cc(C)ccc1O2`: the Inhibition was found to be 20.33%.
Regarding `O=C1N(Cc2cc3ccccc3s2)CC2CN(Cc3ccccc3)CCN12` (configuration not stated), the Inhibition was 3.35%.
Same read-out and setting: for `O=[N+]([O-])c1cn2c(n1)OC[C@@H](OCc1ccc(OC(F)(F)F)cc1)C2` [PRETOMANID] the value was 14.36%; for `CC(C)=CCC/C(C)=C\CNCCNC1C2CC3CC(C2)CC1C3` (configuration not stated), 37.58%.
Turning to `CCC(Sc1nc2ccccc2o1)C(=O)Nc1nnc(C)s1` (configuration not stated), the Inhibition was -13.91%.
For `Cc1ccccc1C(=O)N1N=C(Nc2ccccc2)SC1(C)C`, the Inhibition was 8.67%.
As for `CC(C)/N=c1\cc2n(-c3ccc(Cl)cc3)c3ccccc3nc-2cc1Nc1ccc(Cl)cc1` [CLOFAZIMINE], the Inhibition came out at 59.44%.
For `Cc1ccc2oc(-c3cc(NC(=O)Cc4ccccc4)ccc3Cl)nc2c1`, the Inhibition is 2.8%.
Turning to `Cc1nn(C)cc1C(C)Nc1nncc(-c2ccc(C(F)(F)F)cc2)n1` (configuration not stated), the Inhibition was found to be 2.57%.
As to `Cc1cc(Nc2ccncc2)n2nc(C)c(-c3ccccc3Cl)c2n1`, the Inhibition was 12.68%.
On the same count and under the same terms, for `CC(C)NCC(=O)Nc1cccc(C(=O)Nc2cccc(C(F)(F)F)c2)c1` the value was 3.81%; for `Cl.c1ccc(Oc2ccc(-c3cc(N4CCNCC4)[nH]n3)cc2)cc1`, 14.57%; for `CC(C)(C)OC(=O)N1CCN(c2nccc(-c3ccc(-c4ccc(Cl)cc4)s3)n2)CC1`, 15.85%.
For `CCc1nc2ccc(Cl)cn2c1C(=O)NCc1ccc(N2CCC(c3ccc(OC(F)(F)F)cc3)CC2)cc1` [TELACEBEC], the Inhibition was determined as 17.2%.
With `CC(C)(C)CN1C(=O)C(c2ccccc2)(c2ccccc2)N=C1N`, the Inhibition amounted to 17.09%.
Still for that read-out and setting: for `Clc1ccc(CN2CCN(C3=NCCN3)CC2)cc1Cl` the value was 14.27%; for `NC(=O)c1cc(-c2ccsc2)ccc1OCCOc1ccccc1`, 14.87%.
Regarding `COc1ccc(-c2cc(NC(=O)c3ccc(F)cc3Cl)ccc2OC)cc1`, the Inhibition is listed as 17.79%.

The next test concerns Escherichia coli. The conditions noted are these: Concentration 20 uM; ASSAY_TEST Inhibition of Bacterial Growth; detection method Absorption (OD600); MEDIA CAMHB; plate type 384well; NBS; CORNING #3640; time 18 hr.
Consider `CC1CC1C(=O)NC1CCN(CC2(c3ccccc3)CCCCC2)CC1` (configuration not stated), for which the Inhibition is 6.55%.
With `CCOc1ccc(OCC(=O)Nc2cc(C)cc(C)c2)cc1`, the Inhibition came to 3.81%.
Turning to `CCC(NC(=O)c1ccccc1NC(=O)c1ccc(C)cc1)C(=O)OC` (configuration not stated), the Inhibition amounted to 3.87%.
As to `CC(=O)N1CCc2cc3nc(C)cc(C)c3cc21`, the Inhibition is on record as 5.79%.
With `CCn1cnc2c(Nc3cc(F)cc(F)c3)nc(C#N)nc21`, the Inhibition was determined as 12.2%.
`CCc1cc(=O)n(C)c(SC(C)C(=O)Nc2ccc(F)cc2)n1` (configuration not stated): the Inhibition is on record as 4.12%.
For the compound `CC(C)(C)n1nc(-c2ccccc2)c2c(N)ncnc21`, the Inhibition is reported as -3.37%.
On the same count and under the same terms, for `CC(=O)Nc1ccc(NC(=O)c2cc(-c3cc(Cl)ccc3O)n[nH]2)cc1` the value was 10.03%; for `Cc1cc(C)n2nc(C(=O)Nc3cc(C(F)(F)F)ccc3N3CCOCC3)nc2n1`, 10.47%; for `CS(=O)(=O)c1ccccc1C(=O)N(Cc1ccccc1)c1ccccc1`, 5.13%.
For `Cc1nnc(NC(=O)c2cn(-c3ccccc3)nc2-c2ccccc2C)o1`, the Inhibition is recorded as 8.61%.
With `Cl.Cl.Cl.NS(=O)(=O)c1cncc(-c2ccc3nccc(-c4cn[nH]c4)c3n2)c1`, the Inhibition was 6.62%.
In the case of `O=C(NC1CC1)c1ccc(N2CCC(Cc3ccccc3)CC2)nc1`, the Inhibition is 11.23%.
Consider `O=C(Nc1c(O)cccc1-c1nc2c(C(=O)O)cccc2o1)c1cc(-c2ccccc2)on1`, for which the Inhibition is listed as -12.15%.
Consider `Cc1cc(NCC(C)C)c2[nH]nc(-c3ccccc3)c2n1`, for which the Inhibition is reported as 8.23%.
Consider `CCCS(=O)(=O)N1CCC(CO)(Cc2ccccc2C(F)(F)F)CC1`, for which the Inhibition was -1.16%.
Regarding `COc1cccc(OCC(=O)c2ccc(Br)cc2)c1`, the Inhibition is reported as -7.45%.
On the same count and under the same terms, then `CC(C)(C)n1nc(Cc2cccc3ccccc23)c2c(N)ncnc21`, with -5.14%; and `CCCNC(=O)N1CCC2(CC1)CC(=O)c1cc(C)ccc1O2`, with 10.17%.
For `O=C1N(Cc2cc3ccccc3s2)CC2CN(Cc3ccccc3)CCN12` (configuration not stated), the Inhibition is reported as -5.97%.
As for `O=[N+]([O-])c1cn2c(n1)OC[C@@H](OCc1ccc(OC(F)(F)F)cc1)C2` [PRETOMANID], the Inhibition is listed as 4.79%.
Take `CC(C)=CCC/C(C)=C\CNCCNC1C2CC3CC(C2)CC1C3` (configuration not stated): the Inhibition is listed as 10.47%.
Still for that read-out and setting: for `CCC(Sc1nc2ccccc2o1)C(=O)Nc1nnc(C)s1` (configuration not stated) the value was -8.34%; for `Cc1ccccc1C(=O)N1N=C(Nc2ccccc2)SC1(C)C`, 8.51%; for `CC(C)/N=c1\cc2n(-c3ccc(Cl)cc3)c3ccccc3nc-2cc1Nc1ccc(Cl)cc1` [CLOFAZIMINE], 9.66%.
Regarding `Cc1ccc2oc(-c3cc(NC(=O)Cc4ccccc4)ccc3Cl)nc2c1`, the Inhibition was found to be 6.02%.
For `Cc1nn(C)cc1C(C)Nc1nncc(-c2ccc(C(F)(F)F)cc2)n1` (configuration not stated), the Inhibition was 3.9%.
Take `Cc1cc(Nc2ccncc2)n2nc(C)c(-c3ccccc3Cl)c2n1`: the Inhibition came to 7.54%.
The same measure, in the same setting: then `CC(C)NCC(=O)Nc1cccc(C(=O)Nc2cccc(C(F)(F)F)c2)c1`, with -2.15%; and `Cl.c1ccc(Oc2ccc(-c3cc(N4CCNCC4)[nH]n3)cc2)cc1`, with 9.1%.
For the compound `CC(C)(C)OC(=O)N1CCN(c2nccc(-c3ccc(-c4ccc(Cl)cc4)s3)n2)CC1`, the Inhibition amounted to 9.45%.
On to `CCc1nc2ccc(Cl)cn2c1C(=O)NCc1ccc(N2CCC(c3ccc(OC(F)(F)F)cc3)CC2)cc1` [TELACEBEC], for which the Inhibition is listed as 13.17%.
Turning to `CC(C)(C)CN1C(=O)C(c2ccccc2)(c2ccccc2)N=C1N`, the Inhibition turned out to be 4.18%.
On to `Clc1ccc(CN2CCN(C3=NCCN3)CC2)cc1Cl`, for which the Inhibition is recorded as 4.2%.
Consider `NC(=O)c1cc(-c2ccsc2)ccc1OCCOc1ccccc1`, for which the Inhibition was found to be 5.41%.
Still for that read-out and setting: for `COc1ccc(-c2cc(NC(=O)c3ccc(F)cc3Cl)ccc2OC)cc1` the value was 8.24%.

As usually defined, the Inhibition is the relative decrease from the control value, in per cent.
